Compounds with a hit are over-represented: about 3.5% of the library has one in this group of screens.
GPR151 ag: activators of human GPR151, primary screen, cell-based, PathHunter beta-arrestin, luminescence; G-protein coupled receptor 151 (Homo sapiens), Q8TDV0; hit rate 1% among 650,000; activation, % at 11.2 µM; PathHunter beta-arrestin GPR151 cells; in the data active = activation above about 4.9%
Target sequence (Q8TDV0 whole entry, looked up): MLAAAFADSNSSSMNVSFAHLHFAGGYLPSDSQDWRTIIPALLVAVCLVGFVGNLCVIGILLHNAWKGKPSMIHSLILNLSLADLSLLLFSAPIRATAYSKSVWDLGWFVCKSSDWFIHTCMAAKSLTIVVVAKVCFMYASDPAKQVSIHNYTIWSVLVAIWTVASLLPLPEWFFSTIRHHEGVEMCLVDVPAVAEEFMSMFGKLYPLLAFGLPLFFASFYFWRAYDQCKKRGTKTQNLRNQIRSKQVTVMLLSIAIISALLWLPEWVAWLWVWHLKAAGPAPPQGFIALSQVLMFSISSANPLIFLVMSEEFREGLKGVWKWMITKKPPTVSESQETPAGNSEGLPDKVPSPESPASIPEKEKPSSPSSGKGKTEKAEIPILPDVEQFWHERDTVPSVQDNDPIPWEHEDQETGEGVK
MITF inh: MITF inhibitors, primary screen, biochemical, AlphaScreen, human; AlphaScreen MITF homodimerization, bead proximity signal; inhibition, % at 2.6 µM; hit rate 0.91% among 650,000; AID 1259374, 2018; in the data active = inhibition above about 50%
TEAD-YAP block: TEAD-YAP interaction inhibition, primary screen, TEAD-YAP interaction inhibitor project, luminescence, HEK-TIYL cells | hit rate 1.4% among 640,000 | TEAD-Gal4/YAP UAS-luciferase luminescence | AID 1259422, 2018 | inhibition, % at 9.12 µM; in the data active = inhibition above about 32%
FBW7 act: FBW7 E3 ligase activators, primary screen, biochemical, AlphaScreen, human | hit rate 0.13% among 650,000 | AlphaScreen FBW7–phospho-cyclin E peptide binding, activator screen | F-box/WD repeat-containing protein 7 (Homo sapiens), Q969H0 | normalized activity (activation), % at 26.1 µM | AID 1259310, 2017; in the data active = normalized activity above about 1.9%;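 also: purified mutant Fbw7 with reduced substrate affinity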
A number is an active result; . = inactive; / = no result given.

SMILES | GPR151 ag | MITF inh | TEAD-YAP block | FBW7 act
Cc1ccccc1NC(=O)CSc1nc2cc3c(cc2cc1C#N)OCCO3 | . | . | 58 | .
COc1cc(/C=C(/C#N)C(=O)Nc2ccc(O)cc2)cc(Br)c1O | . | . | 43 | .
CCCCOc1ccc(S(=O)(=O)n2cnc3cc(C)c(C)cc32)cc1 | . | . | 48 | .
CC(C)OC1(C(F)(F)F)NC(=O)N(c2cccc(C(F)(F)F)c2)C1=O (centres undefined) | . | . | . | .
CC(=O)c1cccc(Nc2c(-c3ccc(C)cc3)c(=O)c2=O)c1 | . | . | . | .
CCCCCOc1ccc(Br)cc1/C(C)=N/NC1=NCCN1 | . | . | 61.8 | .
Cc1nc(C)n(-c2ccc(Nc3ncc(F)c(-c4cc(C#N)cc(N5CCOCC5)c4)n3)cc2)n1 | . | . | . | .
O=C(Nc1cccc(Cl)c1Cl)c1ccc(F)c([N+](=O)[O-])c1 | . | . | . | .
CCOc1ccc(Nc2c(C(=O)N3CCOCC3)cnc3ccccc23)cc1 | . | . | 42 | .
CCN(CC)CCN1C(=O)c2cccc3c(Cl)ccc(c23)C1=O | . | . | 70 | .
Cc1cc(-c2ccc(S(=O)(=O)N3CCc4ccccc43)cc2)on1 | . | . | 58.1 | .
c1cncc(CNc2nc(Nc3nccc4ccccc34)nc3c2ncn3-c2ccsc2)c1 | . | . | 59 | .
CC(NC1CCN(c2cccc(NC(=O)c3ccncc3)c2)CC1)c1ccc(Cl)cc1 (centres undefined) | . | . | 36 | .
Cc1nc2c(C(=O)NC3CC3)cnn2c(C)c1Cc1cccc(Cl)c1 | . | . | . | .
Cc1cc2nc3c(=O)[nH]c(=O)[nH]c3nc2c([N+](=O)[O-])c1N | . | 68 | . | .
C=CCN1C(=O)/C(=C/c2ccc(OCc3cccc(C(=O)O)c3)cc2)C(=O)NC1=S | . | . | 78.8 | .
COC(=O)c1cnn2c(C)c(Cc3ccc(C)cc3)c(C)nc12 | . | . | 43 | .
COC(=O)c1c(C)oc2c1cc(NS(=O)(=O)c1ccc(OC)cc1)c1ccccc12 | . | . | 51 | .
Cc1ccc(-c2nnc(Nc3ccccc3)o2)cc1 | . | . | 44 | .
Cc1cc(C)c(S(=O)(=O)N(CC(=O)NCc2cccnc2)C2CCCCC2)c(C)c1 | . | . | . | .
Cc1c(Cl)cccc1S(=O)(=O)N1CCC(Cn2c(C)nc3ccccc32)CC1 | . | . | 36 | .
O=C(CN1CCCCC1)N1c2ccccc2Sc2ccc(Cl)cc21 | . | . | . | .
CC(=O)NC(CC(C)C)c1nnc2n1CCN(C(=O)CCc1cccs1)CC2 (centres undefined) | . | . | . | .
COC(=O)C1=C(C)NC2=C(C(=O)CC(C)(C)C2)C1c1cccc(Cl)c1Cl (centres undefined) | . | . | . | 2.0
CC(C)CNc1cc(N2CCOCC2)c2noc3c2c1C(=O)c1ccccc1-3 | . | 52 | . | .
SMILES | GPR151 ag | MITF inh | TEAD-YAP block | FBW7 act
Cc1ccc(C)c(NC(=O)C(=O)NCCc2ccccc2F)c1 | . | . | . | .
O=C(NC1CC1)c1ccc2nc(-c3ccco3)c(-c3ccco3)nc2c1 | . | 71 | . | .
CCC(=O)Nc1sc(C(=O)NC2CCCCC2)c(C)c1C(=O)OC | . | . | 37 | .
CC/C(Cc1ccccc1)=N\NC(=O)c1cccc([N+](=O)[O-])c1 | . | . | . | .
O=C(Nc1cc(Cl)ccc1Cl)c1cc(Br)cc(Br)c1O | . | . | 34 | .
N#Cc1ccc(NC(=O)c2cc(-c3ccc(Cl)cc3)on2)cc1 | . | . | . | .
O=C(Nc1nc(CCC(=O)N2CCCCCC2)cs1)NC1CCCCC1 | . | . | 40.8 | .
COc1ccccc1NC(=O)Cn1c(C)nc2ccccc21 | . | . | 35 | .
CC(=O)c1c(C)[nH]c(C(=O)OCC(=O)Nc2nc(-c3ccc(C)cc3)cs2)c1C | . | . | 37 | .
CN(C)c1ccc(Nc2nc(-c3ccccc3)cs2)cc1 | . | . | 43 | .
Oc1ccc(CCNc2ccnc(Nc3ccncc3)n2)cc1 | . | . | 75 | .
Cc1n[nH]c(=O)nc1N/N=C/c1ccccc1O | . | 94 | . | .
C=CCN(c1ccccc1)S(=O)(=O)c1ccc2[nH]cc(C(=O)NCc3ccccc3Cl)c(=O)c2c1 | . | . | . | .
CCCN1C(=O)c2ccc(C(=O)Nc3ccc(C(=O)O)cc3)cc2C1=O | . | . | 53.1 | .
O=C(/C=C/Nc1ccc(F)cc1F)c1cccs1 | . | . | 73 | .
CCOC(=O)c1ccc(CN2C(=O)C(=O)c3cc(OC(F)(F)F)ccc32)o1 | . | . | 66.5 | .
Nc1c(C(=O)Nc2nccs2)sc2nc3c(cc12)CCC3 | . | . | 56 | .
O=C(CNC1CCCC1)Nc1ccccc1N1CCCCCC1 | . | . | . | .
COC(=O)c1ccc(COC(=O)CNC(=O)c2ccccc2)cc1 | . | . | . | .
CC(=O)NC1=NC(=O)/C(=C/c2ccc(-c3ccc(Cl)cc3)o2)S1 | . | . | . | .
CCSc1nnc(NC(=O)CCNS(=O)(=O)c2ccc3c(c2)CCC(=O)N3)s1 | . | . | . | .
Cc1[nH]c2ccc(F)cc2c1CCNS(=O)(=O)c1cc([N+](=O)[O-])ccc1Cl | . | . | 61 | .
CCc1ccc(NC(=O)C(=O)Nc2cccc3ccccc23)cc1 | . | . | . | .
Cc1cc(C)cc(NC(=O)CC(C(=O)O)N2CCNCC2)c1 (centres undefined) | . | . | . | .
Oc1ccccc1-c1cc(-c2ccc(F)cc2)no1 | . | . | . | .
SMILES | GPR151 ag | MITF inh | TEAD-YAP block | FBW7 act
O=C(O)/C=C/C(=O)Nc1ccc(Oc2ccc(Oc3ccc(NC(=O)/C=C/C(=O)O)cc3)cc2)cc1 | . | . | 39 | .
CC(=O)Nc1ccc(NC(=O)c2ccnc(-c3cccs3)c2)cc1 | . | . | . | .
Fc1ccc(-c2csc3ncnc(NCCc4cccs4)c23)cc1 | . | . | 43 | .
CCOc1ccc(NC(=O)COc2c(C)ccc(C)c2C)cc1 | . | . | 41 | .
CCOC(=O)c1c(-c2ccc(OC)c(OC)c2)csc1NC(=O)CN1CCCC1 | . | . | . | .
COc1ccccc1NC(=O)N1CCC(C(=O)Nc2cc(C)cc(C)c2)CC1 | . | . | . | .
Cc1cc(Cl)c(OCCCN2CCNCC2)c(Br)c1 | . | . | . | .
